Bioassay records: PubChem BioAssay, Broad Institute
IDE exosite FP: displaces the probe from the exo-site of human IDE; P14735; z-score at 20 µM; purified IDE, FL-6b probe fluorescence polarization; active compounds read low; actives 6.3% (n = 17,000); AID 1259349;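 active means z-score of -3 or lower, meaning strong loss of probe binding signal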;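 further: His-tagged human IDE residues 42-1019 made in E. coli with 30 nM FL-6b probe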
* marks the source's active call; other numbers are inactive results. Shown is part of a subset that was picked to be rich in hits.

SMILES	IDE exosite FP
Cc1cccc(-c2ccc([C@@H]3[C@H](CO)N4C(=O)CN(C(=O)c5cnccn5)C[C@@H]34)cc2)c1	-11*
O=C(Nc1ccccc1)N1CC(=O)N2[C@H](CO)[C@H](c3ccc(-c4ccc(F)cc4)cc3)[C@H]2C1	2.4
CN(C)C(=O)c1ccc(-c2ccc([C@@H]3[C@H](CO)N4CCCCN(Cc5ccncc5)C[C@@H]34)cc2)cc1	1.4
CCCNC(=O)N1[C@H](CO)[C@H](c2ccccc2-c2ccc(OC)cc2)[C@@H]1C#N	0.18
N#Cc1cccc(-c2ccc([C@@H]3[C@H](CO)N4CCCCN(C(=O)Nc5cccc(F)c5)C[C@@H]34)cc2)c1	6.5
CCCC#Cc1ccc([C@H]2[C@@H](C#N)N(C(=O)C3CC3)[C@H]2CO)cc1	-1
COc1ccc(-c2ccc([C@@H]3[C@H]4CN(C(=O)NC(C)C)CC(=O)N4[C@H]3CO)cc2)cc1	-0.33
COc1cccc(CN2[C@H](CO)[C@H](c3ccccc3)C23CN(C(=O)C2CCCCC2)C3)c1	1.7
CN(C)CC(=O)N1CCCCN2[C@@H](CO)[C@@H](c3ccc(-c4ccccc4)cc3)[C@@H]2C1	-0.78
Cc1cccc(-c2ccc([C@@H]3[C@@H](CO)N4CCCCN(C(=O)NC(C)C)C[C@H]34)cc2)c1	-7.2*
O=C(O)C[C@@H]1C[C@@H]2c3cc(NC(=O)Nc4ccc(C(F)(F)F)cc4)ccc3O[C@@H]2[C@H](CO)O1	0.21
CC(=O)N1CCCCN2[C@H](C1)[C@@H](c1ccc(-c3ccc(C)cc3)cc1)[C@@H]2CO	-0.53
Cc1cccc(-c2ccc([C@@H]3[C@@H](CO)N4CCCCN(Cc5cncnc5)C[C@@H]34)cc2)c1	-6.7*
CNC[C@@H]1OCc2cnnn2CCCC(=O)N([C@H](C)CO)C[C@@H]1C	-0.56
O=C(c1ccccn1)N1CC(=O)N2[C@@H](CO)[C@H](c3ccc(-c4cccc(F)c4)cc3)[C@@H]2C1	-0.064
COc1ccccc1NC(=O)N1CC(=O)N2[C@H](C1)[C@H](c1ccc(C#CC3CC3)cc1)[C@@H]2CO	-0.39
C/C=C/c1ccc([C@@H]2[C@@H](CN(CC)C(C)=O)N(S(C)(=O)=O)[C@H]2CO)cc1	0.33
O=C(Nc1ccccc1F)N1CCCCN2[C@H](C1)[C@@H](c1ccc(/C=C/c3ccccc3)cc1)[C@@H]2CO	-2.7
CCC(=O)N1[C@H](CO)[C@@H](c2ccc(/C=C/c3ccccc3)cc2)C12CN(S(C)(=O)=O)C2	-7.4*
CC(C)NC(=O)Nc1ccc2c(c1)C(=O)N([C@H](C)CO)C[C@@H](C)[C@@H](CN(C)C(=O)C1CCCCC1)OCCCC[C@H](C)O2	2.2
CO[C@H]1CN(C)C(=O)c2cc(NC(=O)c3cnccn3)ccc2OC[C@@H](C)NC[C@H]1C	0.84
COc1ccccc1-c1ccccc1[C@@H]1[C@@H](CO)N(C(=O)C2CCOCC2)[C@H]1C#N	-0.76
CO[C@@H]1CN(C)C(=O)c2cc(NC(=O)c3ccc(Oc4ccccc4)cc3)ccc2OC[C@@H](C)NC[C@@H]1C	-11*
c1ccc(CN2C[C@@H]3N[C@H](C2)C3c2ccc(-c3ccncc3)cc2)cc1 (stereo partly specified)	2.4
O=S(=O)(c1ccc(F)cc1)N1CCCCN2[C@H](CO)[C@@H](c3ccc(-c4ccccc4)cc3)[C@H]2C1	3.5
SMILES	IDE exosite FP
N#C[C@H]1[C@H](c2ccc(C#Cc3ccc(F)cc3)cc2)[C@H](CO)N1C(=O)C1CCCC1	4
OC[C@@H]1[C@@H](c2ccc(C#Cc3ccccc3F)cc2)[C@H]2CN(Cc3cncnc3)CCCCN12	-1.6
Cc1cccc(-c2ccc([C@H]3[C@@H](CO)N4CCCCN(C(=O)c5ccncc5)C[C@H]34)cc2)c1	-18*
O=C(c1ccccc1)N1CC(=O)N2[C@H](CO)[C@@H](c3ccc(/C=C/c4ccccc4)cc3)[C@H]2C1	-0.53
CC(C)C#Cc1ccc([C@H]2[C@@H](CO)N3CCCCN(CC4CC4)C[C@@H]23)cc1	4.7
O=C(NC1CCCC1)N1CC(=O)N2[C@@H](CO)[C@H](c3ccc(/C=C/c4ccccc4)cc3)[C@@H]2C1	-6.5*
COc1ccccc1-c1ccc([C@@H]2[C@H](CO)N3CCCCN(C(=O)CN4CCOCC4)C[C@@H]23)cc1	-15*
N#C[C@@H]1[C@@H](c2ccc(C#Cc3ccccc3F)cc2)[C@@H](CO)N1C(=O)C1CCC1	1.6
O=S(=O)(c1ccccc1)N1CC2(C1)[C@@H](c1ccccc1)[C@@H](CO)N2CC1CCOCC1	1
CN(C)CC(=O)Nc1ccc2c(c1)C(=O)N(C)[C@H]1CC[C@H](CC(=O)Nc3cccc(Cl)c3)O[C@@H]1CO2	-1.3
CCc1nc(N2[C@H](C#N)[C@@H](c3ccccc3-c3ccccc3F)[C@@H]2CO)sc1C	0.23
CCC(=O)Nc1ccc2c(c1)OC[C@@H](C)N(Cc1ccccc1)C[C@@H](C)[C@@H](OC)CN(C)C2=O	2.3
CCC(=O)N1CCCCN2[C@@H](CO)[C@@H](c3ccc(/C=C/c4ccccc4)cc3)[C@@H]2C1	-1.4
